Not all results are given here.
aSyn UTR act = Activators working through SNCA 5'UTR binding (MLPCN); activity score, % (tested at 7.5 µM), hits read low; AID 1814; 7.1% of 300,000 active; alpha-synuclein 5'UTR reporter, activators screen; in the data active = activity score below about -60%
Of the large screens only hits and unclear results are named; the others gave an inactive call.

Cc1cc(O)cc(O)c1-c1onc(C(F)(F)F)c1-c1cscn1	aSyn UTR act -78
COC(=O)CSc1nc(-c2cccs2)ccc1C#N	aSyn UTR act -305
O=C(N/N=C/c1cc(Br)cc(Cl)c1O)c1ccc2c(c1)OCO2	none
S=c1[nH]nc(-c2cc3c(s2)-c2ccccc2CC3)o1	aSyn UTR act -123
CCCN(CCC)c1ccc(/C=C/c2ccc3cc(OCC)ccc3n2)cc1	aSyn UTR act -112.1
O=C(/C=C/c1ccccc1)NC1CC2CCC1C2 (stereo not drawn)	aSyn UTR act -110.2
COC(=O)c1sc(NC(=O)c2ccco2)nc1C	aSyn UTR act -69.0
CCOC(=O)C1CCCN(C(=O)CCc2nnc(-c3ccc(C(C)=O)s3)o2)C1 (stereo not drawn)	aSyn UTR act -134
CCOc1ccccc1NC(=O)c1nc(S(=O)(=O)Cc2cccc(C)c2)ncc1Cl	none
O=C(N/N=C/c1ccco1)Nc1ccccc1	aSyn UTR act -130
CCOc1cc(/C=C2\N=C(C)OC2=O)cc(Br)c1OCC(=O)OC	aSyn UTR act -64
C(=N\Nc1ccc2nncn2n1)/c1ccccn1	none
C=CC[n+]1c(-c2ccc(C)cc2)csc1Nc1ccc(NC(C)=O)cc1	none
Cc1ccc(OCC(=O)c2c[nH]c3ccccc23)c([N+](=O)[O-])n1	aSyn UTR act -67
Clc1cccc(Cl)c1Cn1ccc(C2CC2)n1	aSyn UTR act -100
CC(=O)Oc1ccc(C(=O)Nc2ccc(C3(C#N)CCCC3)cc2)cc1	aSyn UTR act -142
CN(C)c1ccc(C(=O)N=c2sccn2C)cc1[N+](=O)[O-]	aSyn UTR act -117
Cc1ccc(C(=O)NC(=S)Nc2cccnc2Cl)cc1	aSyn UTR act -138.2
CC1=CC2=NC(=O)/C(=C\c3cccn3CCOc3ccc(C)c(C)c3)C(=N)N2O1	aSyn UTR act -94.7
Cc1ccc2nc(Cc3ccc(N)cc3)oc2c1	aSyn UTR act -108.4
CNC(=S)N1CCN(c2nc3ccccc3s2)CC1	aSyn UTR act -75
CCc1ccc(/C(C)=N\Nc2ccc([N+](=O)[O-])cc2)cc1	aSyn UTR act -137
O=C1c2sc3nc4n(c(=O)c3c2CCC1Br)CCCCC4 (stereo not drawn)	aSyn UTR act -180
O=[n+]1cc(-c2cc3ccccc3o2)n([O-])c2c1CCCC2	aSyn UTR act -91
Nc1ccc(OCCc2ccccc2)cc1	aSyn UTR act -76
C/C(=N/NC(=O)c1ccc(C)s1)c1cccc(NC(=O)COc2ccc(Cl)cc2Cl)c1	aSyn UTR act -126
O=C(Nc1ccc(-c2nnn(CC(=O)N3CCN(C(=O)c4ccco4)CC3)n2)cc1)c1ccccc1F	aSyn UTR act -71.0
C/C(=N/NC(=O)c1ccco1)c1cccc(NC(=O)c2ccc(C)s2)c1	aSyn UTR act -143
CCOC(=O)C1CCCCN1C(=O)CCc1c(C)nc2cc(-c3ccccc3)nn2c1C (stereo not drawn)	none
CCc1ccc(NC(=O)c2onc(C)c2Cl)cc1	aSyn UTR act -182
CCC(C)C(=O)N1CCc2cc(-c3csc(N)n3)ccc21 (stereo not drawn)	aSyn UTR act -172
Cc1cc(NC(=S)Nc2ccc(C)c(Cl)c2)n[nH]1	aSyn UTR act -110.2
Cc1ccc(-c2nc(C#N)c(NCc3cccc4c3OCO4)o2)cc1	aSyn UTR act -66
Cc1ccc(OCc2cnc(Cl)s2)c(C)c1	aSyn UTR act -134
CC1CCN(CCCOc2ccc(OCc3ccccc3)cc2)CC1	aSyn UTR act -69
O=S(=O)(c1ccc(Nc2ccc(-c3ccc4c(c3)OCCO4)nn2)cc1)N1CCCC1	aSyn UTR act -121
c1ccc2c(c1)CSc1ccccc1N2	none
COc1ccc(/C(C)=N/Nc2nncc3ccccc23)cc1	aSyn UTR act -113
CN(c1cccc(NC(=O)COc2ccccc2)c1)S(C)(=O)=O	aSyn UTR act -113
C/C(=N\Nc1ccccc1[N+](=O)[O-])c1ccc(N2CCOCC2)cc1	aSyn UTR act -82
CCCCOC(=O)Nc1ccc(N2CCOCC2)cc1	aSyn UTR act -163
COc1c(C(=O)NNC(=O)c2ccccc2Cl)csc1Br	aSyn UTR act -85
CC(=O)Nc1cc(C)nn1-c1nc2ccccc2s1	aSyn UTR act -178
C/C(=N\OC(=O)NC(C)C)c1sc(-c2ccc(Cl)cc2)nc1C	aSyn UTR act -154
CCc1ccc(-n2nc3ccc(NC(=O)c4ccc5c(c4)OCO5)cc3n2)cc1	aSyn UTR act -65.7
O=C(CCl)N1c2ccccc2SCC1c1ccccc1 (stereo not drawn)	aSyn UTR act -64
COc1ccccc1C(=O)Nc1ccc2c(c1)nc(CCNC(C)=O)n2C	aSyn UTR act -73
CN[C@H]1CCc2cc(OC)c(OC)c(OC)c2-c2ccc(N(C)CC(OC)OC)c(=O)cc21	none
Cn1cc(/C=C2\SC(=O)N(c3ccc(O)cc3)C2=O)c2ccccc21	aSyn UTR act -86
O=C(NC1CCCCCCC1)NC1CCCCC1	aSyn UTR act -127.1
Cc1cc(-c2csc(NC(=O)c3cccc(S(=O)(=O)N(C)C)c3)n2)c(C)n1-c1ccccc1	aSyn UTR act -83
COc1ccc2nc(/C=N/NC(=O)CCCCCNC(=O)OC(C)(C)C)ccc2c1	aSyn UTR act -70
COc1cccc(C(NC(C)=O)c2ccc3cccnc3c2O)c1 (stereo not drawn)	none
C/C(=N\NC(=O)c1ccncc1)c1cccc(NC(=O)c2ccc(C(C)(C)C)cc2)c1	aSyn UTR act -123
O=C(O)c1ccc(N=NN2CCCCCC2)cc1	aSyn UTR act -168
COc1ccccc1NC(=O)C(=O)c1cn(CC(=O)N2CCOCC2)c2ccccc12	aSyn UTR act -119
Cc1nc(N)sc1N=Nc1ccc(F)cc1	aSyn UTR act -107
O=C(NCC1CCCO1)c1cc2ccccc2cc1O (stereo not drawn)	aSyn UTR act -125
Cc1ccc(C2=CSC3=NNC4(CCCCC4)NN23)cc1	aSyn UTR act -126
COc1cccc(Nc2nnc(SCC3CCCCO3)s2)c1 (stereo not drawn)	aSyn UTR act -76
Nc1c2ccccc2nc2ccccc12	none
CCOC(=O)/C=C(/C)N1N=C(c2ccc(OC)cc2)CC1c1cccc([N+](=O)[O-])c1 (stereo not drawn)	aSyn UTR act -166
CCCn1cccc(C(=O)Nc2ccc(OC)cc2)c1=O	aSyn UTR act -82
N=c1ccn2c(n1)OC1C(O)C(CO)OC12 (stereo not drawn)	none
Cc1cc(/C=C2/C(=N)N3C(c4ccccc4)=CSC3=NC2=O)c(C)n1-c1ccccc1	aSyn UTR act -81
Cc1ccc(OCc2cc(C(=O)N(C)CCc3ccccn3)no2)cc1C	aSyn UTR act -73
Nc1ccc(-n2cnc3cc([N+](=O)[O-])ccc32)cc1	aSyn UTR act -66
Cc1cccc(-n2cc(-c3ccccc3)[nH]c2=S)c1	aSyn UTR act -108
CC(=O)Nc1cccc(C(=O)OCC(=O)c2ccccc2Cl)c1	aSyn UTR act -99
COc1ccc(NC(=O)Nc2ccc3nccnc3c2)cc1	aSyn UTR act -122
O=C(Nc1ccccc1)c1cccc(N2CCCC2=O)c1	aSyn UTR act -117
Nc1cc2c(cc1O)CCCC2	aSyn UTR act -91
Cc1ccc(OC/C(=N\O)C(C)(C)C)c([N+](=O)[O-])c1	aSyn UTR act -77
O=c1c2ccccc2nnn1COc1ccc(Cl)cc1Br	aSyn UTR act -154
CN(C)/C=C1\Oc2ccc3ccccc3c2C1=O	aSyn UTR act -116
COc1ccc2c(c1OC)C(=O)N1c3ccccc3COC21 (stereo not drawn)	aSyn UTR act -140
Nc1ccc2nc(CCc3ccccc3)[nH]c2c1	aSyn UTR act -68.0
CCOC(=O)c1cnc2c(ccc3ccccc32)c1Cl	aSyn UTR act -87.4
O=C(CSc1ccc2ccccc2n1)c1ccccc1	aSyn UTR act -125.5
Cc1cc(C)c2sc(N(CCCN(C)C)C(=O)c3ccc(S(=O)(=O)N(C)C4CCCCC4)cc3)nc2c1	none
